# In PubChem BioAssay (Tox21):
# Results filed as inconclusive are left out. Entries that show only a call come without a potency. Active and inactive are the calls of the source. Unless noted, calls follow the shape of the full dose curve.
# Tests used:
# [1] = qHTS assay to identify small molecule antagonists of the sonic hedgehog signaling (Shh) pathway (AID 1259369); also: nearly all actives have a fitted effect of over 45% in size
# Outline: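 Antagonist mode: compound added to 3T3 Gli1-Luc cells followed by conditioned-medium stimulation, 24 h at 37 C, 5% CO2. Inhibition taken as loss of Gli1-driven luciferase luminescence.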
# [2] = qHTS assay to identify small molecule agonists of the androgen receptor (AR) signaling pathway in the presence of an antagonist - cell viability counter screen (AID 1259379; active = well fitted curve in the direction sought with a large enough effect in the repeat runs; an effect the other way counts as inactive or inconclusive; also: nearly all actives have a fitted effect of over 25% in size; also: potency is read from the fitted curve at half-maximal effect)
# Outline: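 Cytotoxicity counter-screen run in the same wells as the nilutamide-challenged (3.0 µM final) AR agonist assay in MDA-kb2 cells. Compounds tested at 15 concentrations for 16 h, 37 °C without CO2; CellTiter-Fluor fluorescence read.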
# [3] = qHTS assay to identify small molecule antagonists of the estrogen receptor beta (ER-beta) signaling pathway - cell viability counter screen (AID 1259382; active = well fitted curve in the direction sought with a large enough effect in the repeat runs; an effect the other way counts as inactive or inconclusive; also: series mostly up to about 92 µM; nearly all actives have a fitted effect of over 55% in size)
# Outline: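 Cytotoxicity was measured in the same wells by CellTiter-Glo luminescence after 30 min at room temperature. Cells were ER-beta-bla HEK293T in charcoal-stripped serum, given compound together with 1 nM E2 and incubated 16 h at 37C.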
# [4] = qHTS assay to identify small molecule agonists or antagonists of the thyroid stimulating hormone receptor (TSHR) signaling pathway - wild type cell line counter screen (AID 1259384)
# Outline: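 Wild-type Hek293 cells, 800/well, 18 h at 37C, then compound with Ro20-1724 for 30 min RT. cAMP by HTRF (cAMP-d2/anti-cAMP cryptate), 1 h RT, fluorescence read. 15 concentrations, triplicates.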
# [5] = qHTS assay to identify small molecule agonists of the estrogen receptor beta (ER-beta) signaling pathway - cell viability counter screen (AID 1259380; active = well fitted curve in the direction sought with a large enough effect in the repeat runs; an effect the other way counts as inactive or inconclusive; also: nearly all actives have a fitted effect of over 30% in size; also: potency is read from the fitted curve at half-maximal effect)
# Outline: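 Cell viability counter screen: CellTiter-Glo luminescence (30 min, room temperature) measured in the same wells as the beta-lactamase readout, after 16 hr compound exposure at 37C of ER-beta-bla HEK293T cells in 2% charcoal-stripped FBS medium.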
# [6] = molecular target: Estrogen receptor (Homo sapiens) (UniProt P03372); assay: qHTS assay to identify small molecule agonists of the estrogen receptor alpha (ER-alpha) signaling pathway in the presence of an antagonist (AID 1259383); also: nearly all actives have a fitted effect of over 15% in size; also: potency is read from the fitted curve at half-maximal effect; as to activation: top concentration of the series differs between compounds
# Outline: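 Agonist-mode confirmation run in the presence of 10.0nM (final) ICI-182,780 antagonist. The reporter was ERE-driven luciferase in VM7Luc4E2 cells, grown in charcoal-stripped serum. Cells were exposed to 15-concentration compound series for 22hr, then ONE-Glo luminescence was read.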
# [7] = molecular target: Thyrotropin receptor (Homo sapiens) (UniProt P16473); assay: qHTS assay to identify small molecule antagonists of the thyroid stimulating hormone receptor (TSHR) signaling pathway (AID 1259385); also: nearly all actives have a fitted effect of over 20% in size
# Outline: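 TSHR-HEK293 cells (800/well) plated 18 h, then compounds with Ro20-1724 and TSH at 1.5 ng/mL final, 30 min at room temperature. cAMP quantified by HTRF (cAMP-d2/anti-cAMP-cryptate, 1 h); 15 concentrations in triplicate.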
# [8] = molecular target: Estrogen receptor beta (Homo sapiens) (UniProt Q92731); assay: qHTS assay to identify small molecule agonists of the estrogen receptor beta (ER-beta) signaling pathway (AID 1259377; active = well fitted activation curve with a large enough effect in the signal ratio in the repeat runs, not every such curve was filed as active; the % refers to the signal ratio)
# Outline: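 qHTS in ER-beta-UAS-bla HEK293T cells: 6 hr settling, then 16 hr compound at 37C, then LiveBLAzer substrate 2 h at RT before fluorescence reading.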
# [9] = molecular target: Estrogen receptor beta (Homo sapiens) (UniProt Q92731); assay: qHTS assay to identify small molecule antagonists of the estrogen receptor beta (ER-beta) signaling pathway (AID 1259378; active = well fitted inhibition curve with a large enough effect in the signal ratio in the repeat runs, not every such curve was filed as active; the % refers to the signal ratio; also: potency is read from the fitted curve at half-maximal effect)
# Outline: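 ER-beta-UAS-bla HEK293T cells in 2% charcoal-stripped FBS medium treated with compound plus 1nM final 17-beta-estradiol for 16 hr at 37C. Beta-lactamase reporter read by FRET substrate fluorescence after 2 hours at room temperature.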
# [10] = molecular target: Androgen receptor (Homo sapiens) (UniProt P10275); assay: qHTS assay to identify small molecule agonists of the androgen receptor (AR) signaling pathway in the presence of an antagonist (AID 1259381); also: nearly all actives have a fitted effect of over 15% in size
# Outline: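 Agonist-mode confirmation run against 3.0 uM final nilutamide: compounds titrated at 15 concentrations onto MDA-kb2 MMTV-luciferase reporter cells. Luminescence measured with ONE-Glo following 16 hr incubation, 37C, 0% CO2.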
# Chain of Estrogen receptor beta (Homo sapiens) (Q92731 whole entry, looked up): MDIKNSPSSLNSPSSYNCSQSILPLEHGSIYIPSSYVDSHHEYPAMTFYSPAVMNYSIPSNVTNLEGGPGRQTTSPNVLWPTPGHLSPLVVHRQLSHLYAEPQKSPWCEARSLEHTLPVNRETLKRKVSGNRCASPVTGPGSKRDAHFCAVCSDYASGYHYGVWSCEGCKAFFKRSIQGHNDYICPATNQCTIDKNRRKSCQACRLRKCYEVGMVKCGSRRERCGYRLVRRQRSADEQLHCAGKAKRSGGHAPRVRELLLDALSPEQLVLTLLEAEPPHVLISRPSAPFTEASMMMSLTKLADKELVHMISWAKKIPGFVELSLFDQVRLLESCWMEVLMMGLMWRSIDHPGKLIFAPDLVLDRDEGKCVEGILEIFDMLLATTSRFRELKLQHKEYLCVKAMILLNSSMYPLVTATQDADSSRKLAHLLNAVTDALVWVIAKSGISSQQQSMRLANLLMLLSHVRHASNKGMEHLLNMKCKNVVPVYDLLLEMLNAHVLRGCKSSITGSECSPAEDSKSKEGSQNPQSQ
# Chain of Estrogen receptor (Homo sapiens) (P03372 whole entry, looked up): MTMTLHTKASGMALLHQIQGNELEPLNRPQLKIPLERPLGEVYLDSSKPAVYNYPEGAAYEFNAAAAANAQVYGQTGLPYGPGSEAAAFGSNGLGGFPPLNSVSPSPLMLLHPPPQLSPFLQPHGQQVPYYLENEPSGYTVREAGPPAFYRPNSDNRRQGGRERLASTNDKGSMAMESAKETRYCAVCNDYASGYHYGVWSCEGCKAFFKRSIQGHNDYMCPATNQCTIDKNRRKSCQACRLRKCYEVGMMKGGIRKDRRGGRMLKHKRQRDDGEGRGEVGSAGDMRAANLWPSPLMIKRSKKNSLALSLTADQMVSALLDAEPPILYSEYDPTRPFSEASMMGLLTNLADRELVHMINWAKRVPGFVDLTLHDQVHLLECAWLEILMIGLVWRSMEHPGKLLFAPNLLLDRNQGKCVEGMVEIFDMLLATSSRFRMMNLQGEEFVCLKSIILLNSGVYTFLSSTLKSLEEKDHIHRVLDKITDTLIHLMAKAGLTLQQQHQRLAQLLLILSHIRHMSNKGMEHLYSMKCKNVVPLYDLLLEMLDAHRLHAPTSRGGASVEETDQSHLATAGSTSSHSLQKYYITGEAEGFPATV
# Chain of Thyrotropin receptor (Homo sapiens) (P16473 whole entry, looked up): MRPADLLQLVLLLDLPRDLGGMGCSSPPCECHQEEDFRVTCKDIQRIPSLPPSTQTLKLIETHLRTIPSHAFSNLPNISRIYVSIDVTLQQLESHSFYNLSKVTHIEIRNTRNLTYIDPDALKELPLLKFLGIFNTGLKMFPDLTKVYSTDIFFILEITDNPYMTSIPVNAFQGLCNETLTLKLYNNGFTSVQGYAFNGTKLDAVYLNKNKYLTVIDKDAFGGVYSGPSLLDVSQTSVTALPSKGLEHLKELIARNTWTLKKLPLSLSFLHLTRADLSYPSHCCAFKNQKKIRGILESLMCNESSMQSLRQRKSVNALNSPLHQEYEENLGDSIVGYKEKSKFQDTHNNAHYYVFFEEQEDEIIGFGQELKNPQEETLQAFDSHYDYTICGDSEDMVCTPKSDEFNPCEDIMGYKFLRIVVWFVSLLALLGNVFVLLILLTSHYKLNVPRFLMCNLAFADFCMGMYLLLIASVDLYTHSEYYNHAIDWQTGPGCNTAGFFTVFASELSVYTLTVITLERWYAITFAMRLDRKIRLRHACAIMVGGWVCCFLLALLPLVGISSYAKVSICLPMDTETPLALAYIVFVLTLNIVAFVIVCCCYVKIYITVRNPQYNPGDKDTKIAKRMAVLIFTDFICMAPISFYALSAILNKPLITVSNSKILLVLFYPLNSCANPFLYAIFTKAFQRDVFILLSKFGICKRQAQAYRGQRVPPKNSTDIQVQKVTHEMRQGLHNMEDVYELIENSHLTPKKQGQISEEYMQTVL
# Chain of Androgen receptor (Homo sapiens) (P10275 whole entry, looked up): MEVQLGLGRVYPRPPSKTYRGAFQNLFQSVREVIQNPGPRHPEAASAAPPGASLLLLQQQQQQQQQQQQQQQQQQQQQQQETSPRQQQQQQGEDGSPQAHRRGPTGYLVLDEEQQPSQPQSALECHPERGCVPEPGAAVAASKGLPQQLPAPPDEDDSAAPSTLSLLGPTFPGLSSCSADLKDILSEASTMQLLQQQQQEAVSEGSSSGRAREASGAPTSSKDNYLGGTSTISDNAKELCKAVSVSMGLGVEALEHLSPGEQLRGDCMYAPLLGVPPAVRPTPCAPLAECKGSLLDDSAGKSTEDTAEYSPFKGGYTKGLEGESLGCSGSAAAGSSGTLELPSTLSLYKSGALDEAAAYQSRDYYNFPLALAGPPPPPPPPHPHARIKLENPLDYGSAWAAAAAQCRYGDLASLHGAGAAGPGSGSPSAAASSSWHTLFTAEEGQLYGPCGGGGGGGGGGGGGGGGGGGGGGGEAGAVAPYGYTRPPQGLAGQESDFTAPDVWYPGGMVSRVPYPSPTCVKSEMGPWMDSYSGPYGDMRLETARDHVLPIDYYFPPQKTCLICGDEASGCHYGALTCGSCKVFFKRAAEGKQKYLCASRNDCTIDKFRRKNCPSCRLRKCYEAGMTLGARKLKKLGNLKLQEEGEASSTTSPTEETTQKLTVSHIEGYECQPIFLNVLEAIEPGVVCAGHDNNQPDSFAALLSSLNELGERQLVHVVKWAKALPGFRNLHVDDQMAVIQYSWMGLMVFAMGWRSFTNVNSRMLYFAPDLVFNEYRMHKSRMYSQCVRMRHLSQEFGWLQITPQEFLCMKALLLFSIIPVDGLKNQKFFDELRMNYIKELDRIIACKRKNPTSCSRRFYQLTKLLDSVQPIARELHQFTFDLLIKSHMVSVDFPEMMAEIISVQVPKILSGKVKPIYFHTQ
SMILES,Potency [1],Potency [2],Potency [3],Potency [4],Potency [5],Potency [6],Potency [7],outcome [8],Potency [9],Potency [10]
CCOP(=S)(Oc1cnc(C(C)(C)C)nc1)OC(C)C (stereo not given),inactive,inactive,inactive,inactive,,,,,,
CC(CC(C#N)(c1ccccc1)c1ccccc1)N(C)C (stereo not given),inactive,inactive,,inactive,60.8 µM (active),inactive,inactive,,,
CN(C)CCc1ccc(O)cc1,inactive,inactive,inactive,inactive,inactive,,inactive,,,
ClC(Cl)Br,inactive,inactive,inactive,inactive,inactive,inactive,inactive,,,
COc1ccc(C(=O)N2CCCC2=O)cc1,inactive,inactive,inactive,inactive,inactive,,inactive,,,
ClCC(Cl)Cl,inactive,inactive,inactive,inactive,inactive,,inactive,,,
Cc1nnc2n1-c1sc(CCC(=O)N3CCOCC3)cc1C(c1ccccc1Cl)=NC2,inactive,inactive,inactive,inactive,inactive,inactive,inactive,,,
CCCCCCBr,inactive,inactive,inactive,inactive,inactive,,inactive,,,
CCNc1nc(NC(C)C)nc(OC)n1,inactive,inactive,inactive,inactive,inactive,,inactive,,,
CCCSC(=O)N(CCC)CCC,inactive,inactive,inactive,inactive,inactive,,inactive,,,
O=C(NCO)NCO,inactive,inactive,inactive,inactive,inactive,,inactive,,,
CC(=O)CCc1ccc2c(c1)OCO2,inactive,inactive,inactive,inactive,inactive,inactive,inactive,,,
O=S(=O)(O)C(F)(F)C(F)(F)C(F)(F)C(F)(F)C(F)(F)C(F)(F)F,inactive,inactive,,inactive,inactive,inactive,inactive,,,
O=[N+]([O-])c1cccc(O)c1,inactive,inactive,,inactive,inactive,,inactive,,,
COc1cc(OC)nc(Sc2cccc(Cl)c2C(=O)O)n1,inactive,inactive,inactive,inactive,inactive,,inactive,,,
COc1cc(OC)nc(Oc2cccc(Oc3nc(OC)cc(OC)n3)c2C(=O)O)n1,,inactive,inactive,,inactive,,,inactive,inactive,inactive
O=[N+]([O-])c1cccc2c([N+](=O)[O-])cccc12,inactive,,,inactive,10.9 µM (active),,inactive,,,inactive
Nc1cc2c3c(c1)C(c1ccccc1)=N[C@@H](NC(=O)c1cccnc1)C(=O)N3CC2,,inactive,inactive,inactive,inactive,inactive,inactive,inactive,inactive,
CSc1nc(N=[N+]=[N-])nc(NC(C)C)n1,,inactive,,inactive,inactive,inactive,inactive,,,
CCc1cc2c(s1)-n1c(C)nnc1CN=C2c1ccccc1Cl,,inactive,inactive,,inactive,,,,,
COC(=O)COc1ccc(Cl)cc1Cl,,inactive,inactive,inactive,inactive,,inactive,,,
COC(=O)C1=CCCN(C)C1,,inactive,inactive,inactive,inactive,inactive,inactive,,inactive,
O=C(O)C(Br)CBr (stereo not given),,inactive,inactive,inactive,inactive,inactive,inactive,inactive,inactive,
O=C1OC(CCN2CCCCC2)OC1(c1ccccc1)c1ccccc1 (stereo not given),,inactive,inactive,inactive,inactive,,inactive,inactive,inactive,inactive
CCCSP(=O)(OCC)Oc1ccc(Br)cc1Cl (stereo not given),,inactive,inactive,inactive,inactive,,inactive,inactive,,
CC(C)CP(=S)(S)CC(C)C,,inactive,,inactive,,inactive,inactive,,,
CCOC(=O)/C=C(C)/C=C/C[C@@H](C)CCCC(C)C,,inactive,,,43.3 µM (active),inactive,,inactive,,
CCN(CC)C(=O)[C@@H]1C=C2c3cccc4[nH]cc(c34)C[C@H]2N(C)C1,,inactive,inactive,,,inactive,,,inactive,

SMILES,Potency [1],Potency [2],Potency [3],Potency [4],Potency [5],Potency [6],Potency [7],outcome [8],Potency [9],Potency [10]
COC(=O)c1ccccc1S(=O)(=O)NC(=O)N(C)c1nc(C)nc(OC)n1,,inactive,,,inactive,inactive,,,,
CCN(CC)c1nc(C)cc(OP(=S)(OC)OC)n1,,inactive,inactive,,,,inactive,,inactive,
O=C(O)c1ccc2[nH]cc(CCCCN3CC=C(c4ccccc4)CC3)c2c1,,inactive,inactive,inactive,inactive,inactive,inactive,,,inactive
CCOC(=O)C(c1c(O)c2ccccc2oc1=O)c1c(O)c2ccccc2oc1=O,,inactive,,inactive,,,,,,inactive
C#CCN1C(=O)COc2cc(F)c(N3C(=O)C4=C(CCCC4)C3=O)cc21,,inactive,inactive,inactive,inactive,inactive,inactive,inactive,,inactive
CC1(C(=O)Nc2ccc(O)c(Cl)c2Cl)CCCCC1,,inactive,,,inactive,,,,,
COc1cc2c(cc1OC)[C@@]13CCN4CC5=CCO[C@H]6CC(=O)N2[C@H]1[C@H]6[C@H]5C[C@H]43,,inactive,inactive,inactive,,inactive,inactive,,,
O=C(Nc1ccccc1)c1ccccc1I,,inactive,inactive,inactive,,inactive,inactive,,,inactive
C[C@]1(O)CC[C@H]2[C@@H]3CCC4=CC(=O)CC[C@]4(C)[C@@]3(F)[C@@H](O)C[C@@]21C,,inactive,inactive,inactive,,,inactive,,,
CCC(=O)C(CCN(C)C)(c1ccccc1)c1ccccc1,,inactive,,,inactive,inactive,,,,inactive
Fc1ccc(C2(Cn3cncn3)OC2c2ccccc2Cl)cc1 (stereo not given),,inactive,,inactive,17.2 µM (active),inactive,inactive,inactive,30.6 µM (active),
N#CCBr,,inactive,inactive,inactive,inactive,inactive,inactive,,inactive,
CC(C(=O)c1ccccc1)N(C)C (stereo not given),,inactive,inactive,inactive,,inactive,inactive,,inactive,inactive
Cc1ncc2n1-c1ccc(Cl)cc1C(c1ccccc1F)=NC2,,inactive,inactive,inactive,inactive,inactive,inactive,inactive,,
CC(C1CC1)C(O)(Cn1cncn1)c1ccc(Cl)cc1 (stereo not given),,inactive,inactive,inactive,inactive,,inactive,,inactive,
COc1ccc2c(c1OC)CN1CCc3cc4c(cc3C1C2)OCO4 (stereo not given),,inactive,,inactive,9.44 µM (active),,inactive,,,inactive
CC1(C)CON(Cc2ccccc2Cl)C1=O,,inactive,inactive,inactive,inactive,inactive,inactive,inactive,inactive,
O=C(CCCN1CCC(n2c(=O)[nH]c3ccccc32)CC1)c1ccc(F)cc1,,,inactive,inactive,,inactive,,,,inactive
CCCCP(CCCC)CCCC,,inactive,inactive,inactive,,inactive,inactive,,inactive,
OC(c1ccccc1)(c1ccccc1)C1CCNCC1,,inactive,inactive,inactive,inactive,,inactive,,inactive,
O=C(Nc1ccccc1)N(Cc1ccc(Cl)cc1)C1CCCC1,,68.6 µM (active),inactive,inactive,,,inactive,inactive,24.3 µM (active),
[As]#[In],,inactive,inactive,inactive,inactive,,inactive,inactive,inactive,
OC(c1ccc(F)cc1)(c1cncnc1)c1ccccc1Cl (stereo not given),,inactive,inactive,inactive,inactive,inactive,inactive,inactive,,
C[C@H]1CCC[C@H](O)CCCCCc2cc(O)cc(O)c2C(=O)O1,,,inactive,inactive,inactive,0.0616 µM (active),inactive,,,
CCCCOC(=O)[C@@H](C)Oc1ccc(Oc2ccc(C#N)cc2F)cc1,,inactive,inactive,inactive,inactive,inactive,,inactive,inactive,
C(CCOCC1CO1)COCC1CO1 (stereo not given),,inactive,,inactive,inactive,inactive,inactive,,,
CC(Oc1ccc(Oc2ncc(C(F)(F)F)cc2Cl)cc1)C(=O)O (stereo not given),,inactive,,inactive,17.2 µM (active),inactive,inactive,,,inactive
